Source: paper PMC11006913
Numbering of substitutions follows the chain as printed.

Tests used:
Assay in all cases: PBM; 200 nM protein, PBS
Details in all cases: dsDNA, one strand shown
SIX6 [1] = molecular target: T1, SIX6 (Homo sapiens, UniProt O95475 114-200, L167I)
T1 sequence: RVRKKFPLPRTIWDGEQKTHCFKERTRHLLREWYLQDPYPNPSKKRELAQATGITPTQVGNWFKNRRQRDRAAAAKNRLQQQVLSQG

SIX6 [2] = molecular target: T2, SIX6 (Homo sapiens, UniProt O95475 114-200, L143V)
T2 sequence: T1 sequence with L30V, I54L

SIX6 [3] = molecular target: T3, SIX6 (Homo sapiens, UniProt O95475 114-200, H141N)
T3 sequence: T1 sequence with H28N, I54L

SIX6 [4] = molecular target: T4, SIX6 (Homo sapiens, UniProt O95475 114-200, T165P)
T4 sequence: T1 sequence with T52P, I54L

SIX6 [5] = molecular target: T5, SIX6 (Homo sapiens, UniProt O95475 114-200, L167M)
T5 sequence: T1 sequence with I54M

SIX6 [6] = molecular target: T6, SIX6 (Homo sapiens, UniProt O95475 114-200, L143M)
T6 sequence: T1 sequence with L30M, I54L

SIX6 [7] = molecular target: T7, SIX6 (Homo sapiens, UniProt O95475 114-200, L143I)
T7 sequence: T1 sequence with L30I, I54L

SIX6 [8] = molecular target: T8, SIX6 (Homo sapiens, UniProt O95475 114-200, T165G)
T8 sequence: T1 sequence with T52G, I54L

SIX6 [9] = molecular target: T9, SIX6 (Homo sapiens, UniProt O95475 114-200, T139Q)
T9 sequence: T1 sequence with T26Q, I54L

SIX6 [10] = molecular target: T10, SIX6 (Homo sapiens, UniProt O95475 114-200, T165A)
T10 sequence: T1 sequence with T52A, I54L

SIX6 [11] = molecular target: T11, SIX6 (Homo sapiens, UniProt O95475 114-200, L167V)
T11 sequence: T1 sequence with I54V

SIX6 [12] = molecular target: T12, SIX6 (Homo sapiens, UniProt O95475 114-200)
T12 sequence: T1 sequence with I54L

SIX6 [13] = molecular target: T13, SIX6 (Homo sapiens, UniProt O95475 114-200, T165I)
T13 sequence: T1 sequence with T52I, I54L

GGTGATAC
binding signal (SIX6 [1]): 11.3 upbm affinity estimate (log intensity, higher = more binding, comparable within an allelic series) | binding signal (SIX6 [2]): 10.3 upbm affinity estimate (log intensity, higher = more binding, comparable within an allelic series) | binding signal (SIX6 [3]): 11.3 upbm affinity estimate (log intensity, higher = more binding, comparable within an allelic series) | binding signal (SIX6 [4]): 9.52 upbm affinity estimate (log intensity, higher = more binding, comparable within an allelic series) | binding signal (SIX6 [5]): 10.6 upbm affinity estimate (log intensity, higher = more binding, comparable within an allelic series) | binding signal (SIX6 [6]): 11 upbm affinity estimate (log intensity, higher = more binding, comparable within an allelic series) | binding signal (SIX6 [7]): 10.4 upbm affinity estimate (log intensity, higher = more binding, comparable within an allelic series) | binding signal (SIX6 [8]): 11.3 upbm affinity estimate (log intensity, higher = more binding, comparable within an allelic series) | binding signal (SIX6 [9]): 11.4 upbm affinity estimate (log intensity, higher = more binding, comparable within an allelic series) | binding signal (SIX6 [10]): 11.3 upbm affinity estimate (log intensity, higher = more binding, comparable within an allelic series) | binding signal (SIX6 [11]): 11 upbm affinity estimate (log intensity, higher = more binding, comparable within an allelic series) | binding signal (SIX6 [12]): 11 upbm affinity estimate (log intensity, higher = more binding, comparable within an allelic series) | binding signal (SIX6 [13]): 11 upbm affinity estimate (log intensity, higher = more binding, comparable within an allelic series)

CGCGCTCC
binding signal (SIX6 [1]): 8.99 upbm affinity estimate (log intensity, higher = more binding, comparable within an allelic series) | binding signal (SIX6 [2]): 8.9 upbm affinity estimate (log intensity, higher = more binding, comparable within an allelic series) | binding signal (SIX6 [3]): 8.83 upbm affinity estimate (log intensity, higher = more binding, comparable within an allelic series) | binding signal (SIX6 [4]): 9.01 upbm affinity estimate (log intensity, higher = more binding, comparable within an allelic series) | binding signal (SIX6 [5]): 8.97 upbm affinity estimate (log intensity, higher = more binding, comparable within an allelic series) | binding signal (SIX6 [6]): 9.06 upbm affinity estimate (log intensity, higher = more binding, comparable within an allelic series) | binding signal (SIX6 [7]): 8.97 upbm affinity estimate (log intensity, higher = more binding, comparable within an allelic series) | binding signal (SIX6 [8]): 8.86 upbm affinity estimate (log intensity, higher = more binding, comparable within an allelic series) | binding signal (SIX6 [9]): 9.04 upbm affinity estimate (log intensity, higher = more binding, comparable within an allelic series) | binding signal (SIX6 [10]): 8.97 upbm affinity estimate (log intensity, higher = more binding, comparable within an allelic series) | binding signal (SIX6 [11]): 8.93 upbm affinity estimate (log intensity, higher = more binding, comparable within an allelic series) | binding signal (SIX6 [12]): 8.91 upbm affinity estimate (log intensity, higher = more binding, comparable within an allelic series) | binding signal (SIX6 [13]): 8.89 upbm affinity estimate (log intensity, higher = more binding, comparable within an allelic series)

ATGGGGGC
binding signal (SIX6 [1]): 8.95 upbm affinity estimate (log intensity, higher = more binding, comparable within an allelic series) | binding signal (SIX6 [2]): 8.73 upbm affinity estimate (log intensity, higher = more binding, comparable within an allelic series) | binding signal (SIX6 [3]): 9.01 upbm affinity estimate (log intensity, higher = more binding, comparable within an allelic series) | binding signal (SIX6 [4]): 8.77 upbm affinity estimate (log intensity, higher = more binding, comparable within an allelic series) | binding signal (SIX6 [5]): 8.95 upbm affinity estimate (log intensity, higher = more binding, comparable within an allelic series) | binding signal (SIX6 [6]): 8.95 upbm affinity estimate (log intensity, higher = more binding, comparable within an allelic series) | binding signal (SIX6 [7]): 8.81 upbm affinity estimate (log intensity, higher = more binding, comparable within an allelic series) | binding signal (SIX6 [8]): 8.95 upbm affinity estimate (log intensity, higher = more binding, comparable within an allelic series) | binding signal (SIX6 [9]): 9.11 upbm affinity estimate (log intensity, higher = more binding, comparable within an allelic series) | binding signal (SIX6 [10]): 8.97 upbm affinity estimate (log intensity, higher = more binding, comparable within an allelic series) | binding signal (SIX6 [11]): 8.97 upbm affinity estimate (log intensity, higher = more binding, comparable within an allelic series) | binding signal (SIX6 [12]): 8.87 upbm affinity estimate (log intensity, higher = more binding, comparable within an allelic series) | binding signal (SIX6 [13]): 8.97 upbm affinity estimate (log intensity, higher = more binding, comparable within an allelic series)

CCCCGCAG
binding signal (SIX6 [1]): 9.03 upbm affinity estimate (log intensity, higher = more binding, comparable within an allelic series) | binding signal (SIX6 [2]): 8.85 upbm affinity estimate (log intensity, higher = more binding, comparable within an allelic series) | binding signal (SIX6 [3]): 9.03 upbm affinity estimate (log intensity, higher = more binding, comparable within an allelic series) | binding signal (SIX6 [4]): 8.95 upbm affinity estimate (log intensity, higher = more binding, comparable within an allelic series) | binding signal (SIX6 [5]): 9 upbm affinity estimate (log intensity, higher = more binding, comparable within an allelic series) | binding signal (SIX6 [6]): 8.92 upbm affinity estimate (log intensity, higher = more binding, comparable within an allelic series) | binding signal (SIX6 [7]): 8.95 upbm affinity estimate (log intensity, higher = more binding, comparable within an allelic series) | binding signal (SIX6 [8]): 9.04 upbm affinity estimate (log intensity, higher = more binding, comparable within an allelic series) | binding signal (SIX6 [9]): 8.99 upbm affinity estimate (log intensity, higher = more binding, comparable within an allelic series) | binding signal (SIX6 [10]): 8.96 upbm affinity estimate (log intensity, higher = more binding, comparable within an allelic series) | binding signal (SIX6 [11]): 8.93 upbm affinity estimate (log intensity, higher = more binding, comparable within an allelic series) | binding signal (SIX6 [12]): 8.96 upbm affinity estimate (log intensity, higher = more binding, comparable within an allelic series) | binding signal (SIX6 [13]): 8.97 upbm affinity estimate (log intensity, higher = more binding, comparable within an allelic series)

GCCCGGAA
binding signal (SIX6 [1]): 9.01 upbm affinity estimate (log intensity, higher = more binding, comparable within an allelic series) | binding signal (SIX6 [2]): 8.91 upbm affinity estimate (log intensity, higher = more binding, comparable within an allelic series) | binding signal (SIX6 [3]): 8.98 upbm affinity estimate (log intensity, higher = more binding, comparable within an allelic series) | binding signal (SIX6 [4]): 8.9 upbm affinity estimate (log intensity, higher = more binding, comparable within an allelic series) | binding signal (SIX6 [5]): 8.95 upbm affinity estimate (log intensity, higher = more binding, comparable within an allelic series) | binding signal (SIX6 [6]): 9.01 upbm affinity estimate (log intensity, higher = more binding, comparable within an allelic series) | binding signal (SIX6 [7]): 9 upbm affinity estimate (log intensity, higher = more binding, comparable within an allelic series) | binding signal (SIX6 [8]): 9.03 upbm affinity estimate (log intensity, higher = more binding, comparable within an allelic series) | binding signal (SIX6 [9]): 9.07 upbm affinity estimate (log intensity, higher = more binding, comparable within an allelic series) | binding signal (SIX6 [10]): 8.96 upbm affinity estimate (log intensity, higher = more binding, comparable within an allelic series) | binding signal (SIX6 [11]): 8.95 upbm affinity estimate (log intensity, higher = more binding, comparable within an allelic series) | binding signal (SIX6 [12]): 8.97 upbm affinity estimate (log intensity, higher = more binding, comparable within an allelic series) | binding signal (SIX6 [13]): 8.98 upbm affinity estimate (log intensity, higher = more binding, comparable within an allelic series)

ACGATACC
binding signal (SIX6 [1]): 11.2 upbm affinity estimate (log intensity, higher = more binding, comparable within an allelic series) | binding signal (SIX6 [2]): 10.3 upbm affinity estimate (log intensity, higher = more binding, comparable within an allelic series) | binding signal (SIX6 [3]): 11.1 upbm affinity estimate (log intensity, higher = more binding, comparable within an allelic series) | binding signal (SIX6 [4]): 9.65 upbm affinity estimate (log intensity, higher = more binding, comparable within an allelic series) | binding signal (SIX6 [5]): 10.6 upbm affinity estimate (log intensity, higher = more binding, comparable within an allelic series) | binding signal (SIX6 [6]): 11 upbm affinity estimate (log intensity, higher = more binding, comparable within an allelic series) | binding signal (SIX6 [7]): 10.4 upbm affinity estimate (log intensity, higher = more binding, comparable within an allelic series) | binding signal (SIX6 [8]): 11.3 upbm affinity estimate (log intensity, higher = more binding, comparable within an allelic series) | binding signal (SIX6 [9]): 11.4 upbm affinity estimate (log intensity, higher = more binding, comparable within an allelic series) | binding signal (SIX6 [10]): 11.1 upbm affinity estimate (log intensity, higher = more binding, comparable within an allelic series) | binding signal (SIX6 [11]): 10.9 upbm affinity estimate (log intensity, higher = more binding, comparable within an allelic series) | binding signal (SIX6 [12]): 11.1 upbm affinity estimate (log intensity, higher = more binding, comparable within an allelic series) | binding signal (SIX6 [13]): 11 upbm affinity estimate (log intensity, higher = more binding, comparable within an allelic series)
